Sm TGR block: qHTS Assay for the Inhibitors of Schistosoma Mansoni Peroxiredoxins. AID 485364, 2010. hit rate 3% among 360,000. purified TGR, DTNB reduction, TNB absorbance 405 nm. Schistosoma mansoni thioredoxin glutathione reductase (TGR), Q962Y6. Potency, µM (highest dose often 114 µM), without a hit: at the highest dose activity change, negative = inhibition, most hits filed as inhibitors; also: % is scaled to controls: 0 for no effect and ±100 for the full control effect; nearly all actives have a fitted effect of over 60% in size
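Kinetic colorimetric format: TGR-catalysed, NADPH-driven DTNB reduction monitored via TNB absorbance. Enzyme dispensed at 20 nM; compound exposure 15 min at room temperature before reaction start.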
Pf growth 48h: Primary qHTS for delayed death inhibitors of the malarial parasite plastid, 48 hour incubation. P. falciparum luciferase growth in erythrocytes, 48 h. Potency, µM (doses to about 28.7 µM), inactives show at the highest dose activity change, negative = inhibition, hits mostly inhibitors. hit rate 5.9% among 310,000. AID 504832, 2011; also: % is scaled to controls: 0 for no effect and ±100 for the full control effect
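Compounds are pin-transferred into medium, infected erythrocytes (2% hematocrit, 0.1% parasitemia final) are added, and plates sit one parasite generation at 37 C in 5% CO2. Detection reagent is then added and luminescence measured.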
Pf growth 96h: Primary qHTS for delayed death inhibitors of the malarial parasite plastid, 96 hour incubation. P. falciparum luciferase reporter growth, 96 h. Potency, µM (titrated, usually from 28.7 µM), for the others: at the top dose activity change, negative = inhibition, actives largely listed as inhibitors. hit rate 6.9% among 320,000; also: % is scaled to controls: 0 for no effect and ±100 for the full control effect
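Compounds incubated with erythrocytes infected by luciferase-expressing P. falciparum (2% hematocrit, 0.05% parasitemia final) for 96 hours, 37 C in 5% CO2. Growth inhibition scored as decreased luciferase luminescence.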
AmpC detergent: qHTS Inhibitors of AmpC Beta-Lactamase (assay with detergent) | hit rate 0.041% among 370,000 | AmpC hydrolysis of nitrocefin, absorbance 480 nm, 0.01% Triton | Potency, µM (highest dose often 114 µM), without a hit: top-dose activity change, negative = inhibition, hits mostly inhibitors | AID 485294, 2010 | P00811;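 also: 0% = no-compound wells and -100% = no-enzyme wells; nearly all actives have a fitted effect of over 25% in size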
Target sequence (P00811 whole entry, looked up): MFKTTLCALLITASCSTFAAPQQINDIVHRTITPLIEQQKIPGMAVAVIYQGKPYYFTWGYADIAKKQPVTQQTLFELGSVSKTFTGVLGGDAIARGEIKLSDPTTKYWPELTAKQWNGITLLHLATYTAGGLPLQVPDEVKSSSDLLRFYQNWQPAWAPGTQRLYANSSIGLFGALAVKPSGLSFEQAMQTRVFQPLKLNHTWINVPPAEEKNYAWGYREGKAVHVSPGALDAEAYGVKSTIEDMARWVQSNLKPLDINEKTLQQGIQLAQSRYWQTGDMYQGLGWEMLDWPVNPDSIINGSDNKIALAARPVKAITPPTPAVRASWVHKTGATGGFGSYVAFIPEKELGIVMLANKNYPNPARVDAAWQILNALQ
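AmpC (5.3 nM in the dispensed reagent) in 20 mM phosphate pH 7.0 with 0.01% (detergent screen) or 0.0001% Triton X-100 was preincubated with compounds for 15 min at room temperature. Nitrocefin was then added from an 800 uM solution, and hydrolysis was followed at 480 nm.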
SARS PLP yeast: qHTS of Yeast-based Assay for SARS-CoV PLP. hit rate 0.19% among 330,000. AID 485353, 2010. S. cerevisiae expressing SARS-CoV PLpro, growth rescue. Potency, µM (titrated, usually from 32.9 µM), for the others: at the highest dose activity, positive = growth rescue, actives largely listed as activators; calls by dose curve; also: 0% is about no effect; nearly all actives have a fitted effect of over 55% in size
AmpC inh no detg: qHTS Inhibitors of AmpC Beta-Lactamase (assay without detergent); Potency, µM (doses to about 57.1 µM), inactives show at the highest dose activity change, negative = inhibition, actives largely listed as inhibitors; AmpC nitrocefin hydrolysis, absorbance 480 nm, 0.0001% Triton; AID 485341, 2010; hit rate 0.52% among 330,000;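 also: plate controls were no compound for no effect and no enzyme for full effect; nearly all actives have a fitted effect of over 20% in size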
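20 mM phosphate pH 7.0 + 0.01% (detergent screen) or 0.0001% Triton X-100; 5.3 nM AmpC reagent; cpd preinc 15 min RT; nitrocefin (800 uM stock) to start; A480 q20 s × 4 min; Activity was normalised to no-enzyme and no-compound control wells.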
Active calls of the source: *; ? = inconclusive; / = no result shown; [ ] = remark or other dose. Compounds with a hit are over-represented: about 12% of the library has one in this group of screens. Unless noted, calls follow the shape of the dose curve; as a rule, active = well fitted curve in the direction sought with a large enough effect; inconclusive = small, poorly fitted or top-dose-only effect, or another doubt; inactive = no such curve, though single readings can be large; an effect the other way counts as inactive or inconclusive. Potency is read from the fitted curve at half-maximal effect.

SMILES	Sm TGR block	Pf growth 48h	Pf growth 96h	AmpC detergent	SARS PLP yeast	AmpC inh no detg
Cc1ccc(S(=O)(=O)CC(=O)c2ccccc2)cc1	17%	0%	24%	-3%	7%	-38%
NC(=O)CS(=O)C(c1ccccc1)c1ccccc1 (stereo unspecified)	?	-8%	6µM*	-9%	2%	-8%
CC(C)(C)c1ccc(S(=O)(=O)N2CCN(C3CCCC3)CC2)cc1	-1%	?	12%	?	-2%	-10%
Nc1nc(CN2CCN(c3ccccc3F)CC2)nc(Nc2ccccc2)n1	-21%	?	?	-14%	-10%	-18%
COc1ccc(CNC(=O)CC(C)S(=O)(=O)c2ccc3c(c2)NC(=O)CO3)cc1 (stereo unspecified)	-6%	-11%	?	-5%	7%	-8%
CCOc1ccc2nc(NC(=O)COc3ccc(N(C)S(=O)(=O)c4ccc(C)cc4)cc3)sc2c1	0%	2.3µM*	?	-5%	0%	-13%
CCCCCCC1CC(CSC(=N)N)OC1=O (stereo unspecified)	-9%	/	50%	0%	-2%	-15%
Cc1cc(O)c(-c2cc(O)c(C)cc2O)cc1O	1.3µM*	?	-15%	?	-5%	-40%
COc1ccc(CC(=O)N2CCN(C(=O)Cc3ccc(OC)cc3)CC2)cc1	-8%	-28%	3.3µM*	-15%	2%	0%
O=C1CCCC2=C1C(c1ccccc1)CC(=O)N2c1ccccc1 (stereo unspecified)	-2%	-13%	13µM*	?	0%	3%
Cc1ccc(NC(=O)C(NC2CCCc3ccccc32)c2ccccc2)c([N+](=O)[O-])c1 (stereo unspecified)	7%	13µM*	?	-1%	-15%	-11%
CCOc1ccc(CN2CCN(Cc3ccc4c(c3)c3ccccc3n4CC)CC2)cc1	-15%	/	/	1%	/	/
Cc1cccnc1NC(=O)/C=C/c1ccc2c(c1)OCO2	5%	239%	10µM*	3%	6%	-15%
Cc1ccc(S(=O)(=O)n2nc(OC(=O)c3cccc(F)c3)cc2N)cc1	13µM*	13%	-24%	-6%	-1%	-33%
COc1ccc(CNC(=O)Cn2cc3c(n2)CCCCC3)cc1	4%	18%	-21%	-4%	15%	7.1µM*
COc1ccc(C2CC(=O)c3cnn(-c4nc(C)cc(C)n4)c3C2)cc1 (stereo unspecified)	3%	?	?	4%	-4%	77%
COc1ccc(C(C(=O)NCc2ccccc2)N(Cc2ccc3c(c2)OCO3)C(=O)c2cnccn2)cc1 (stereo unspecified)	-18%	-18%	/	?	1%	52%
Cc1cc(C)cc(NC(=O)C(C)N2Cc3ccccc3C2=O)c1 (stereo unspecified)	2%	/	/	1%	/	/
C=CCn1c(O)c(N=Nc2c(C)n(C)n(-c3ccccc3)c2=O)c(=O)[nH]c1=S	2%	-22%	6.6µM*	?	8%	-15%
CCCCCC[n+]1c(-c2ccccc2)csc1Nc1ccccc1	-16%	3.3µM*	?	5%	-84%	-21%
CC(C)Sc1cc(N2CCCC2)nc(-c2ccccc2)n1	12%	?	?	0%	-11%	-19%
Cc1cc(N2CCN(C(=O)c3ccco3)CC2)n2nc(C)c(-c3ccccc3)c2n1	0%	12µM*	-29%	-7%	-3%	108%
O=C(Nc1cccc(Cl)c1)c1ccc(S(=O)(=O)NCC2CCCO2)cc1 (stereo unspecified)	1%	8%	24%	7%	-11%	-25%
O=C(O)CC1SC(=Nc2cccc(C(F)(F)F)c2)NC1=O (stereo unspecified)	0%	/	2.9µM*	-5%	1%	-16%
CCCc1[nH]nc2c1C(c1cccc(OC)c1)C(C#N)=C(N)O2 (stereo unspecified)	?	-8%	81%	2%	?	-21%
SMILES	Sm TGR block	Pf growth 48h	Pf growth 96h	AmpC detergent	SARS PLP yeast	AmpC inh no detg
S=c1nc(-c2ccccc2)[nH]n1-c1ccccc1	-12%	36%	?	-1%	5%	-24%
Cc1ccc(S(=O)(=O)N2CCCCC2)cc1NC(=O)Cc1c[nH]c2ccccc12	-1%	?	5.2µM*	-2%	-13%	-40%
CCC(C)NC(=O)Cn1ncc2c(C)n(Cc3ccc(F)cc3)c(C)c2c1=O (stereo unspecified)	-1%	/	/	10%	/	/
Cc1onc(-c2c(Cl)cccc2Cl)c1C(=O)N1CCOCC1	10%	-4%	19%	-8%	2%	-3%
CCCCCCSc1cccc(-c2nc3cc(C)ccn3c2NCc2ccccc2)c1	0%	?	?	2%	-5%	11%
Cc1nc(SCC(=O)NC(=O)NCCC(C)C)c2c(-c3cccs3)csc2n1	7%	12µM*	?	0%	-7%	-19%
COc1ccc2[nH]cc(C(=O)CCl)c2c1	2.8µM*	7%	-5%	-14%	0%	-49%
CC(/C=N/NC(=O)CN1CCN(Cc2ccc(Cl)cc2)CC1)=C\c1ccco1	79µM*	3%	?	-1%	0%	116%
CCN1CCN(CCC(=O)Nc2ccc(Br)cc2)CC1	-10%	-28%	?	-8%	1%	-17%
Cc1ccc(-n2ncc3c(N4CCN(c5ccccc5)CC4)ncnc32)c(C)c1	16%	12µM*	?	-13%	6%	-2%
CC(C)(C)NCC(O)COc1ccccc1C(C)(C)C (stereo unspecified)	9%	4.7µM*	?	-21%	0%	-1%
O=C(NCC(=O)N(Cc1ccccc1)C(C(=O)NCC1CCCO1)c1ccccc1)c1ccco1 (stereo unspecified)	-7%	25%	11%	5%	0%	26%
Cc1ccc(-c2c(C(=O)N/N=C/c3ccco3)nnn2-c2nonc2N)cc1	-26%	?	?	-1%	15%	-29%
CCOC(=O)C1=C(C)OC(N)=C(C#N)C1c1cc(SCC)oc1C (stereo unspecified)	45µM*	13%	7%	3%	1%	-14%
